Consider one sequence from PMC7862700, “An all-to-all approach to the identification of sequence-specific readers for epigenetic DNA modifications on cytosine”.

Common to all, as to assay: DAPPL (digital affinity profiling via proximity ligation, sequencing); 10 mM Tris-HCl pH 7.5, 50 mM NaCl, 1 mM DTT, 4% glycerol, room temperature, 30 min; GST-TFs on glutathione beads, 16-mer random dsDNA library, 0.1% formaldehyde crosslink after washing; high values mean tight binding
For one assay, the target named is T1, FEV (Homo sapiens, UniProt Q99581 1-238).
T1 sequence: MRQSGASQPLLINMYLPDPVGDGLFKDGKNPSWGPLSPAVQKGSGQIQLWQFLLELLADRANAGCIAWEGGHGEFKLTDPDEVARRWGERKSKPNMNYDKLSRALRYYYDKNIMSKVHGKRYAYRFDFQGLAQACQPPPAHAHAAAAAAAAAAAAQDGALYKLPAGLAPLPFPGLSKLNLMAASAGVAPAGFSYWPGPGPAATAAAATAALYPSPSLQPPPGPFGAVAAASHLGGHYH
The note with it: protein: recombinant; tags: N-terminal GST; dsDNA, one strand shown. The method, boiled down:
(§1)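 Binding signal is given per hexamer as its read frequency for a factor divided by its frequency in the tag-only sample. GST-fused human transcription factors were expressed in yeast, captured on glutathione beads, barcoded with DNA and pooled with that sample, then incubated with 200 nmole of a 16-mer random double-stranded DNA library in Tris/NaCl/DTT/glycerol buffer for 30 min at room temperature. The pools were then washed, crosslinked, proximity-ligated, amplified by PCR and sequenced on an Illumina NextSeq500.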

In a further assay the target is ETV5 (Homo sapiens, UniProt P41161 1-510). The note with it: protein: recombinant; tags: N-terminal GST; dsDNA, one strand shown. The method, boiled down:
as §1

For the next assay, the target named is HSF1 (Homo sapiens, UniProt Q00613 1-529). The note with it: protein: recombinant; tags: N-terminal GST; chain copies: 3; dsDNA, one strand shown. The method in brief: as §1
The next assay addresses T2, SPIC (Homo sapiens, UniProt Q8N5J4 1-248).
T2 sequence: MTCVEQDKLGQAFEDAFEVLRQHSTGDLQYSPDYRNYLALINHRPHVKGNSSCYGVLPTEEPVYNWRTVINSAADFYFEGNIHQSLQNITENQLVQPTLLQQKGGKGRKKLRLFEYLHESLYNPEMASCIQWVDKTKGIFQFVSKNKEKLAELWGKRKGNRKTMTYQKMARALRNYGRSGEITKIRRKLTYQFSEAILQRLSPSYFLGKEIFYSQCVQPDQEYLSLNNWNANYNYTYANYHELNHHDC
The note with it: protein: recombinant; tags: N-terminal GST; dsDNA, one strand shown. The method, boiled down:
as §1

Another assay has as its target ELF4 (Homo sapiens, UniProt Q99607 1-663). The note with it: protein: recombinant; tags: N-terminal GST; dsDNA, one strand shown. The method in brief: as §1
For the next assay, the target named is T3, ELK4 (Homo sapiens, UniProt P28324-2 1-405).
T3 sequence: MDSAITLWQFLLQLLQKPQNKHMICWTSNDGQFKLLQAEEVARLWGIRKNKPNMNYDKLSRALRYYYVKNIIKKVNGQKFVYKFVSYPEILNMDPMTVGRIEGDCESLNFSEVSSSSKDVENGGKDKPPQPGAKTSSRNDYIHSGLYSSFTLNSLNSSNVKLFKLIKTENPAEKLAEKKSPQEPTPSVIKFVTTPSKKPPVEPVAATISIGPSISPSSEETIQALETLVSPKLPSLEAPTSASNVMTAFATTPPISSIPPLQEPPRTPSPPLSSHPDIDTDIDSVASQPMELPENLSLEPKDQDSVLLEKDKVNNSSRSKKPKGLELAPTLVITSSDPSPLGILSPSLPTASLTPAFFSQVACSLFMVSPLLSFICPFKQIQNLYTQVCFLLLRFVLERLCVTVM
Conditions: protein: recombinant; tags: N-terminal GST; dsDNA, one strand shown. The method in brief: as §1

Another assay has as its target T4, ETV2 (Homo sapiens, UniProt O00321 1-342).
T4 sequence: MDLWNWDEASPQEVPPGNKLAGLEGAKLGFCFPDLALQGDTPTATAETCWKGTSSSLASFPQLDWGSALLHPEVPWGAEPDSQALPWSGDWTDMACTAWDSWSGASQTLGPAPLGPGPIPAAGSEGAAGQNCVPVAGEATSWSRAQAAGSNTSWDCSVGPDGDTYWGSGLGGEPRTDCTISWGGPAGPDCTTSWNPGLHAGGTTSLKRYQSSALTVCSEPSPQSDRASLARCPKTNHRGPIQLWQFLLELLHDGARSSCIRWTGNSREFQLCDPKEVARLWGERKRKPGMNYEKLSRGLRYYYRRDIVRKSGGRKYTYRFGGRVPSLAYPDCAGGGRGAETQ
The note with it: protein: recombinant; tags: N-terminal GST; dsDNA, one strand shown. The method, boiled down:
as §1

The target of another assay is T5, ELF3 (Homo sapiens, UniProt P78545 1-371).
T5 sequence: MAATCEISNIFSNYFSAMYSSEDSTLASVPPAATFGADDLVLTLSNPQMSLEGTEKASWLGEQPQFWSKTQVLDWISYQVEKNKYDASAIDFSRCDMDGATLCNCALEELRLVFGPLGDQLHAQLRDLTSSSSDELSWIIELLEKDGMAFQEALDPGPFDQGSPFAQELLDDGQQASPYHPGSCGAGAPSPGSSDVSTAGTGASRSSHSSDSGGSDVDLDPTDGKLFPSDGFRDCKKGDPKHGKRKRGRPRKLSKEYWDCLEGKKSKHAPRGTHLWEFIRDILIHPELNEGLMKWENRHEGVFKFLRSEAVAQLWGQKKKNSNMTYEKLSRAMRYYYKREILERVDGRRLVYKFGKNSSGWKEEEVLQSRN
Conditions: protein: recombinant; tags: N-terminal GST; dsDNA, one strand shown. The method in brief:
as §1

The next assay has as its target CRX (Homo sapiens, UniProt O43186 1-299). The note with it: protein: recombinant; tags: N-terminal GST; dsDNA, one strand shown. The method, boiled down:
as §1

In the next assay the target is ETV1 (Homo sapiens, UniProt P50549 1-477). The note with it: protein: recombinant; tags: N-terminal GST; dsDNA, one strand shown. The method, boiled down: as §1
A further assay concerns the target T6, ERF (Homo sapiens, UniProt P50548 1-548).
T6 sequence: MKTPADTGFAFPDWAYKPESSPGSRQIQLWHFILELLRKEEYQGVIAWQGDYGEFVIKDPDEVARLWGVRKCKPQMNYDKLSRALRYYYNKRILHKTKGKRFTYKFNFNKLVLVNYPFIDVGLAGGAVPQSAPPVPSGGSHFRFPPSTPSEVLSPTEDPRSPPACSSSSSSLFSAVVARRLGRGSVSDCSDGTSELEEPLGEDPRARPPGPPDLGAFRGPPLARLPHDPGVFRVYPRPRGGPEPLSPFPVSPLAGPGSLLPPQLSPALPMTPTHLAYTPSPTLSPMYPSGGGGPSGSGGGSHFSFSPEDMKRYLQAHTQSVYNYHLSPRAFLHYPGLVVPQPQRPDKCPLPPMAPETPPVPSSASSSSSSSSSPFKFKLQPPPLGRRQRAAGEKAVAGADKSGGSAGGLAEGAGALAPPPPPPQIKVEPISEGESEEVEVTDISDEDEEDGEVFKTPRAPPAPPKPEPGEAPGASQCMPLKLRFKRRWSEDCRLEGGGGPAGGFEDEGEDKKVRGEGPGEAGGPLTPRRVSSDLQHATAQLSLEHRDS
The note with it: protein: recombinant; tags: N-terminal GST; dsDNA, one strand shown. The method in brief:
as §1

The target in a further assay is T7, ETV3L (Homo sapiens, UniProt Q6ZN32 1-361).
T7 sequence: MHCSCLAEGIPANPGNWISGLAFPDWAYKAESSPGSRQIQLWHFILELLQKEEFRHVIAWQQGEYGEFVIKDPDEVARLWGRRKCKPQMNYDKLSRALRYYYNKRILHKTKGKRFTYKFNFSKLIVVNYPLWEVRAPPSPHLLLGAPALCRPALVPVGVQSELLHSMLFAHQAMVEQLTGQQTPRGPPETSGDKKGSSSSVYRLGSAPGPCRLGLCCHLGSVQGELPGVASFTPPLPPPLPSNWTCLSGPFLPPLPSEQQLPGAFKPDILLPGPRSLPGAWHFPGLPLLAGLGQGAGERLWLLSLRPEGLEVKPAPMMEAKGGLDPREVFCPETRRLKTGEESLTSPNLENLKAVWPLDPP
The note with it: protein: recombinant; tags: N-terminal GST; dsDNA, one strand shown. The method in brief:
as §1

Another assay addresses T8, ETS2 (Homo sapiens, UniProt P15036 1-469).
T8 sequence: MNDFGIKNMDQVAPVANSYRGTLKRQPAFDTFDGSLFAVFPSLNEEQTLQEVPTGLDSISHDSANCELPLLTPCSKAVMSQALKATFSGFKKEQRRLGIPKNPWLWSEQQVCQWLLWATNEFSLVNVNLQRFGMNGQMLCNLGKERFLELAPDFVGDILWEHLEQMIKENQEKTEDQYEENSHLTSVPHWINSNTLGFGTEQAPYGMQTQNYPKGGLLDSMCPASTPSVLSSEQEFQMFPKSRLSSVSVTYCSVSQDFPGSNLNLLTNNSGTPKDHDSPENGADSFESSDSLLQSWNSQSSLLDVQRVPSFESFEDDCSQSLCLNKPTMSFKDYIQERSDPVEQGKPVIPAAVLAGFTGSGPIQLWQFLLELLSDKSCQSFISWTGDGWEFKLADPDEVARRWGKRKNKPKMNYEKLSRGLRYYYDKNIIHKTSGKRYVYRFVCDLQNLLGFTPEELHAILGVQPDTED
Conditions: protein: recombinant; tags: N-terminal GST; dsDNA, one strand shown. The method in brief:
as §1

Another assay has as its target T9, SPDEF (Homo sapiens, UniProt O95238 1-335).
T9 sequence: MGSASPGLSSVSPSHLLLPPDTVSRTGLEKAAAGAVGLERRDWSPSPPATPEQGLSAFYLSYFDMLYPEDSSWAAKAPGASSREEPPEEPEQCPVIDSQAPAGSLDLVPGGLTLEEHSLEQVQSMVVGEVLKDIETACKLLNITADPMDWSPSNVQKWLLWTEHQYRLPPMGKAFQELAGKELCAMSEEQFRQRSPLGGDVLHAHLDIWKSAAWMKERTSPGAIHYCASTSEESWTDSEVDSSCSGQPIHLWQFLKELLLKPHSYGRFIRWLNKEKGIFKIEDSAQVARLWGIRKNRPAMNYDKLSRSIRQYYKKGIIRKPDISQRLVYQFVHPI
The note with it: protein: recombinant; tags: N-terminal GST; dsDNA, one strand shown. The method in brief:
as §1

For the next assay, the target named is T10, ETV7 (Homo sapiens, UniProt Q9Y603 1-341).
T10 sequence: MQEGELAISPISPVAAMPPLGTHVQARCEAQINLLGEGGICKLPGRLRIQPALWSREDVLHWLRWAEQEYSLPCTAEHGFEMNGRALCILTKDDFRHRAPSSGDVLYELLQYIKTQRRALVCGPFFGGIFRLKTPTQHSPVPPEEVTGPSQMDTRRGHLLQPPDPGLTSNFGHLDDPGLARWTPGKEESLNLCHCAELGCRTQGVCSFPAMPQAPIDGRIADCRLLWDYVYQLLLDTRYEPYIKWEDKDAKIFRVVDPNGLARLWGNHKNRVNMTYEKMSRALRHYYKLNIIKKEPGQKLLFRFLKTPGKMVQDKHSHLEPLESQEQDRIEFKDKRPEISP
Conditions: protein: recombinant; tags: N-terminal GST; dsDNA, one strand shown. The method in brief: as §1

The next assay deals with T11, ELF5 (Homo sapiens, UniProt Q9UKW6-2 1-255).
T11 sequence: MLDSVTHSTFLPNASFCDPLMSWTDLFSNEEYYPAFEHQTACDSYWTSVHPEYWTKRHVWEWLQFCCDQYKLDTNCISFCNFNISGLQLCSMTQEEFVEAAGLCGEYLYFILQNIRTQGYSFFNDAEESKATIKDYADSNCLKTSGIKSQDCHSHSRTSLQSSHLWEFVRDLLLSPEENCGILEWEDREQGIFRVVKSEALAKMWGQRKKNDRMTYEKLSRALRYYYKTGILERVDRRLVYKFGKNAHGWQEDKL
The note with it: protein: recombinant; tags: N-terminal GST; dsDNA, one strand shown. The method in brief:
as §1

The target in another assay is T12, ETV3 (Homo sapiens, UniProt P41162-2 1-143).
T12 sequence: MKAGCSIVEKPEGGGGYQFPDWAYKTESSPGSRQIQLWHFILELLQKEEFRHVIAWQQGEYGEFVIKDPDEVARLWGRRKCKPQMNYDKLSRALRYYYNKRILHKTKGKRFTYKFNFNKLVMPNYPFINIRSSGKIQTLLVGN
Conditions: protein: recombinant; tags: N-terminal GST; dsDNA, one strand shown. The method, boiled down:
as §1

In the next assay the target is ETV6 (Homo sapiens, UniProt P41212 1-452). The note with it: protein: recombinant; tags: N-terminal GST; dsDNA, one strand shown. The method, boiled down: as §1
Chain of ETV6 (P41212 whole entry): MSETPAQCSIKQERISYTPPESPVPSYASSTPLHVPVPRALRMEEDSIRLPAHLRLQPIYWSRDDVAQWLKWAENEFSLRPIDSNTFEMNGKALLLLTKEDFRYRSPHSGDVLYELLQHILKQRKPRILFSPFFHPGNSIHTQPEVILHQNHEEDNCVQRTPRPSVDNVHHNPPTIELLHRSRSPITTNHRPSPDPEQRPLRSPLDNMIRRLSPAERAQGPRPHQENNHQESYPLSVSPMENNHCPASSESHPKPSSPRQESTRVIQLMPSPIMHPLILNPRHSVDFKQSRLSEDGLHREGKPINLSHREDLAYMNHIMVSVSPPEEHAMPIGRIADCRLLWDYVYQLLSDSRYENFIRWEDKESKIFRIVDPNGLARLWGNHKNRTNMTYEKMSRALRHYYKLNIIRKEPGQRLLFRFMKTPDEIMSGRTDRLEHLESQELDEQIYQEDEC

Chain of HSF1 (Q00613 whole entry): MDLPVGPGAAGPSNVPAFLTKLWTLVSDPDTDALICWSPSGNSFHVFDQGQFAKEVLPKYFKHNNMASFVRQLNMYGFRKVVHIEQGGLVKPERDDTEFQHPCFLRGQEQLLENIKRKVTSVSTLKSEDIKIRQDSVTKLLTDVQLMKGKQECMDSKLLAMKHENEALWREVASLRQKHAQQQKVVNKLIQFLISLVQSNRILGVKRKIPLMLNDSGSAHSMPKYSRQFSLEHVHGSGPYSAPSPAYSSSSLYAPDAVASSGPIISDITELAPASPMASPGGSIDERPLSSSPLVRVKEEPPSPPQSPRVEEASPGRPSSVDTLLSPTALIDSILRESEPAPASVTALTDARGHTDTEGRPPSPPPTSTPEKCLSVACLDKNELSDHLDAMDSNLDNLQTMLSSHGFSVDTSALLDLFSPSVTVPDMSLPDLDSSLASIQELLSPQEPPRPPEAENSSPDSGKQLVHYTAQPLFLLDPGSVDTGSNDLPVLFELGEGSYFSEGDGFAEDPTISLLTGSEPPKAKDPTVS
Chain of ETV1 (P50549 whole entry): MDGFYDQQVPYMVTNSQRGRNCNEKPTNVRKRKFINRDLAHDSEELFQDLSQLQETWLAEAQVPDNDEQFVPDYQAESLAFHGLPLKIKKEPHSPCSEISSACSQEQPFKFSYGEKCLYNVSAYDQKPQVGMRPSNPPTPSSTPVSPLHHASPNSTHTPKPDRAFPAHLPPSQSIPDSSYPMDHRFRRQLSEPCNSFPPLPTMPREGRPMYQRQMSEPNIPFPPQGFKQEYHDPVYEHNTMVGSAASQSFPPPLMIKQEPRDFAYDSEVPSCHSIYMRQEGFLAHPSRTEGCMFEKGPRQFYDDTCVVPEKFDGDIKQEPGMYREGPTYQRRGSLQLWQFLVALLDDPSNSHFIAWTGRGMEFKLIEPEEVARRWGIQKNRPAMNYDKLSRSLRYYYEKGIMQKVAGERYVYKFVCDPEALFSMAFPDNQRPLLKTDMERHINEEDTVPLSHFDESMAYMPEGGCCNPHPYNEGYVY
Chain of CRX (O43186 whole entry): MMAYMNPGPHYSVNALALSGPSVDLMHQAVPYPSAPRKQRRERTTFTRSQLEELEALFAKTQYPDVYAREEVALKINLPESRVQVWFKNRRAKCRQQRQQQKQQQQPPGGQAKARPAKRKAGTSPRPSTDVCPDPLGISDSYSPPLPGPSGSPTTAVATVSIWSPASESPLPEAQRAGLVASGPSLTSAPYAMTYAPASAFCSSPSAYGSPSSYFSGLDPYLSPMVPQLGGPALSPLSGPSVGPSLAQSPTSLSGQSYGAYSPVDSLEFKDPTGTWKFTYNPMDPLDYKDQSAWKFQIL
Chain of ETV5 (P41161 whole entry): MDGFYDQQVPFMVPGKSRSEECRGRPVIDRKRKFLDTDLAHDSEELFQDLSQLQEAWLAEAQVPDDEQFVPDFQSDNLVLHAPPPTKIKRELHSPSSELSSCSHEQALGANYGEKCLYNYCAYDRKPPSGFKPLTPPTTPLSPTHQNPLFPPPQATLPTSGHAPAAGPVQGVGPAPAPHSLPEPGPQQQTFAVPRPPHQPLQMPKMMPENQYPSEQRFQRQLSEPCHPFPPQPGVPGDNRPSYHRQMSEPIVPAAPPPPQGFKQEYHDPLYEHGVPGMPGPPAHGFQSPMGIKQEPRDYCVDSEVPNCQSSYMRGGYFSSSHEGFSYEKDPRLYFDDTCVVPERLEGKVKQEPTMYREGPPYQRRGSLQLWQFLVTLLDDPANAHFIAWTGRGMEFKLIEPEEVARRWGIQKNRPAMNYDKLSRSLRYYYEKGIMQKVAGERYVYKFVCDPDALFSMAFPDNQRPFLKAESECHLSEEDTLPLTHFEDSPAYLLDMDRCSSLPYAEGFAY
Chain of ELF4 (Q99607 whole entry): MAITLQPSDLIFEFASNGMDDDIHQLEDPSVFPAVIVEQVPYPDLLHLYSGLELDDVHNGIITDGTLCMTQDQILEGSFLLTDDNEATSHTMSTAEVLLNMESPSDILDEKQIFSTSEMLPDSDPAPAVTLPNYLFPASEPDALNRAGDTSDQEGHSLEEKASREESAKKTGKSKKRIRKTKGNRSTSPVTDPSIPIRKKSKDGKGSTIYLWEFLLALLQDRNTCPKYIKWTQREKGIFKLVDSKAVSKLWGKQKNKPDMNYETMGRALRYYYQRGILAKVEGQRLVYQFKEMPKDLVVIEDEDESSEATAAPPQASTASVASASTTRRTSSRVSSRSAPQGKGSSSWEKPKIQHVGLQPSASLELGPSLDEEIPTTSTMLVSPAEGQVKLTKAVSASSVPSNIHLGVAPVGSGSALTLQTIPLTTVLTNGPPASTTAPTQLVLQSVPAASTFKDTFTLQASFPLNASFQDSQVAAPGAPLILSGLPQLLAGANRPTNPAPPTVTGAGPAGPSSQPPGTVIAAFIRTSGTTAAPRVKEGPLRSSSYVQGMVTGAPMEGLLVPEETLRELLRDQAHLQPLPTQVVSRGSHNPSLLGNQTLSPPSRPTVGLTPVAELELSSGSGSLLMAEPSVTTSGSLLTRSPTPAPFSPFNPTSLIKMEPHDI

As to GCTCGC, the binding signal with FEV was 1.42 fold enrichment (6-mer frequency, TF over GST control); with ETV5, 1.32 fold enrichment (6-mer frequency, TF over GST control); with HSF1, 1.25 fold enrichment (6-mer frequency, TF over GST control); with SPIC it was 1.44 fold enrichment (6-mer frequency, TF over GST control); in the assay with ELF4, 1.28 fold enrichment (6-mer frequency, TF over GST control); in the assay with ELK4, 1.52 fold enrichment (6-mer frequency, TF over GST control). Also, the binding signal was 1.17 fold enrichment (6-mer frequency, TF over GST control) with ETV2; 1.51 fold enrichment (6-mer frequency, TF over GST control) with ELF3; 1.12 fold enrichment (6-mer frequency, TF over GST control) in the assay with CRX; 1.37 fold enrichment (6-mer frequency, TF over GST control) with ETV1; 1.36 fold enrichment (6-mer frequency, TF over GST control) with ERF; 1.35 fold enrichment (6-mer frequency, TF over GST control) with ETV3L. For the same sequence, the binding signal was 1.45 fold enrichment (6-mer frequency, TF over GST control) with ETS2; 1.29 fold enrichment (6-mer frequency, TF over GST control) in the assay with SPDEF; 1.21 fold enrichment (6-mer frequency, TF over GST control) in the assay with ETV7; 1.31 fold enrichment (6-mer frequency, TF over GST control) with ELF5; 1.35 fold enrichment (6-mer frequency, TF over GST control) with ETV3; 1.35 fold enrichment (6-mer frequency, TF over GST control) with ETV6.
